Assay results reported in ChEMBL document CHEMBL4513216, “Probing the Open Global Health Chemical Diversity Library for Multistage-Active Starting Points for Next-Generation Antimalarials” (ACS Infect Dis, 2020).
Screen size: about 69,000 compounds; about 8,600 (12%) showed an effect of 50% or more. The entries come from a sample that favours strong results as a whole.

Tested on: Plasmodium berghei
Assay: Screen against P. berghei liver stage (PbLuc), transformed with Luciferase, at 10uM
Assay type: functional, HepG2
Settings: tested at 10 uM

First: CO[C@H]1CN(Cc2cccc(C#N)c2)[C@@H]2COC[C@H]12
Second: CCc1nnc2n1CCN(C(=O)C(C)Oc1cccc(C#N)c1)C2 (centres undefined)
The INHIBITION of the first is higher: 34.1% for the first, -15% for the second.

Going from CS(=O)(=O)N1CC2(CCCN(CC3CC3)C2)Cc2ccccc21 (centres undefined) to CS(=O)(=O)N1CC2(CCN(CC3CC3)C2)Cc2ccccc21 (centres undefined), the INHIBITION falls from 54.9% to 21.7%.

Compared with CS(=O)(=O)N1CC2(CCCN(C3COC3)C2)Cc2ccccc21 (centres undefined), CS(=O)(=O)N1CC2(CCN(C3COC3)C2)Cc2ccccc21 (centres undefined) is higher in INHIBITION: 28.4% for the first, 55.7% for the second.

Going from CS(=O)(=O)N1CC2(CCN(CC3CCCCC3)C2)Cc2ccccc21 (centres undefined) to CS(=O)(=O)N1CC2(CCN(C3CCCCC3)C2)Cc2ccccc21 (centres undefined), the INHIBITION falls from 48.2% to 40.8%.

First: CC(C)OCc1noc(C2CC=CC2)n1
Second: CC(C)NC(=O)O[C@H]1COCCN(c2nc3ccccc3s2)C1
The INHIBITION of the first is lower: -20% for the first, -1.12% for the second.

Going from CC1CN(C)CCN1C(=O)Nc1nc(-c2cccn2C)cs1 (centres undefined) to CCNC(=O)O[C@H]1COCCN(c2nc3ccccc3s2)C1, the INHIBITION falls from 47% to -3.58%.

First: CCCc1nnc(N2CCN(c3cccc(C)c3C)CC2)o1
Second: Cc1noc(C)c1-c1ccc(C2CCCN2CCC(N)=O)nc1 (centres undefined)
The INHIBITION of the first is lower: 30.1% for the first, 30.4% for the second.

Compared with Cc1nc2sccn2c1C(=O)N1CCc2c(nc(N(C)C)[nH]c2=O)C1, Cc1nc2sccn2c1C(=O)N1CCc2c(nc(N)[nH]c2=O)C1 is lower in INHIBITION: 51.8% for the first, -31.6% for the second.

Going from O=C(c1cn(CC(=O)N2CCc3[nH]cnc3C2)c2ccccc12)C1CC1 to Cc1nc2ncccn2c1C(=O)N1CCc2[nH]cnc2C1, the INHIBITION rises from 12.6% to 22.5%.

Compared with Cc1nc2sccn2c1C(=O)N1CCc2[nH]cnc2C1, CC(=O)Nc1cccc(C(=O)N2CCc3c(nc(N(C)C)[nH]c3=O)C2)c1 is lower in INHIBITION: 58.3% for the first, 41.5% for the second.

Going from O=C(Nc1ccc(F)cc1-c1nc(C2CC2)no1)N1CC[C@@H](O)C1 to CC(C)N1CCC(Cc2cncc(-c3cc(F)ccc3C(=O)O)n2)C1 (centres undefined), the INHIBITION falls from 42.1% to 35.2%.

Compared with COc1ccccc1NC(=O)CCNC(=O)c1ccoc1, COc1cc2nc(C)n(CC(=O)NCCCO)c(=O)c2cc1OC is higher in INHIBITION: -37.8% for the first, -5.01% for the second.

Compared with CCc1nc(C2CCCN2C(=O)CCc2c(C)noc2Cl)no1 (centres undefined), CC(=O)N(Cc1noc(C)n1)C1CCN(Cc2c(C)noc2C)C1 (centres undefined) is lower in INHIBITION: 1.78% for the first, -27.8% for the second.

First: COCC(=O)N1CCN(CCn2cccn2)c2nc(C)ccc2C1
Second: Cc1cncc(C2CCN(C(=O)c3ccc(-n4cccn4)nc3)CC2)n1
The INHIBITION of the first is higher: 21.4% for the first, -35.5% for the second.

Compared with Cc1nc2n(n1)CC(Nc1nc(C(F)(F)F)nc3ccccc13)CC2 (centres undefined), FC(F)(F)c1nc(NC2CCCC2)c2ccccc2n1 is higher in INHIBITION: -59.3% for the first, 88.4% for the second.

First: CC(C(=O)NC1CCCCC1)N1CCc2[nH]nc(C(F)(F)F)c2C1 (centres undefined)
Second: FC(F)(F)c1nc(NC2CCCCC2)c2ccccc2n1
The INHIBITION of the first is lower: -41.7% for the first, 88.4% for the second.

Compared with CC(C)C(Nc1nc(C(F)(F)F)nc2ccccc12)C(=O)O (centres undefined), CCC(Nc1nc(C(F)(F)F)nc2ccccc12)C(=O)O (centres undefined) is lower in INHIBITION: 22.3% for the first, -21.3% for the second.

Going from Cc1cnc(CN2CCCC2c2cnn(C)c2)cn1 (centres undefined) to CN1CCc2nc(C3CCCCN3Cc3ccccc3Cl)ncc2C1 (centres undefined), the INHIBITION rises from -11.4% to 13.5%.

Compared with Cc1ccccc1N(CC(=O)NCCc1nnc2n1CCC2)S(C)(=O)=O, Cc1cc(=O)n2c3c(cc(S(=O)(=O)NC4CC4)cc13)CCC2 is higher in INHIBITION: -9.51% for the first, 49.45% for the second.

Going from CN1CCCCC1c1ncc2c(n1)CCN(Cc1ccccc1Cl)C2 (centres undefined) to Clc1ccccc1CN1CCc2nc(C3CCCCN3)ncc2C1 (centres undefined), the INHIBITION falls from 51.7% to 43.2%.

First: COc1ccc(CN2CCc3nc(C4CCCCN4C)ncc3C2)cc1 (centres undefined)
Second: CN1CCCCC1c1ncc2c(n1)CCN(Cc1ccc(F)cc1)C2 (centres undefined)
The INHIBITION of the first is higher: 42.6% for the first, 24.4% for the second.

Going from CN1CCCCC1c1ncc2c(n1)CCN(Cc1ccc(Cl)c(F)c1)C2 (centres undefined) to Cn1cc(C(=O)N[C@@H]2CN(Cc3ccc(F)cc3)[C@@H]3CCCO[C@@H]32)cn1, the INHIBITION falls from 58.1% to -17.1%.

Going from O=C(c1ccc(-n2cccn2)nc1)N1CCC(c2ccn[nH]2)C1 (centres undefined) to O=C(c1ccc(-n2cccn2)nc1)N1CCC(c2ccc(O)cc2)CC1, the INHIBITION rises from 23% to 50.1%.

Going from O=C(O)CN(Cc1ccsc1)CC1CCCO1 (centres undefined) to Cc1ccc(CN2CCNC(C(=O)NC3CC3)C2)cc1C (centres undefined), the INHIBITION falls from 8.7% to -2.25%.

Going from Cc1noc(C)c1CN1CCn2cc(CN3CCCC3)nc2C1 to CCc1cnc(N)nc1NCCCN1CCCCC1CO (centres undefined), the INHIBITION rises from -15.2% to 6.94%.

Going from CCc1cnc(N)nc1NCCCn1nc(C)nc1C to CCc1cnc(N)nc1NCCCn1cc(Cl)cn1, the INHIBITION rises from 14.6% to 64.1%.

Compared with CCc1cnc(N)nc1NCc1ccc(OC)cc1OC, CCc1cnc(N)nc1NCCc1ccc(OC)cc1OC is lower in INHIBITION: 73.8% for the first, 58.05% for the second.

First: COc1ccc(CNc2cc(-c3nc(C)no3)ccn2)c(OC)c1
Second: CCc1cnc(N)nc1NCc1ccc(OC)c(OC)c1
The INHIBITION of the first is lower: 6.61% for the first, 44% for the second.

Going from COc1ccc(OC)c(CCNc2ncc(S(N)(=O)=O)s2)c1 to CCc1cnc(N)nc1NCCn1cc(Cl)cn1, the INHIBITION rises from -19.9% to 30.4%.

Going from COc1cccc(C(=O)N2CCC(Nc3ccc(C)nn3)CC2)c1 to CCCc1nc(C)cc(N2CCNC(C(=O)NC3CC3)C2)n1 (centres undefined), the INHIBITION rises from 21.5% to 47.1%.

Going from Cc1nnc(NC(=O)NC(C)Cn2cccn2)s1 (centres undefined) to O=C(NCc1ccccn1)NC1CCCN(c2ncccn2)C1 (centres undefined), the INHIBITION rises from -21.9% to 23%.

First: O=C(NC1CC1)C1CN(c2nc3ccccc3s2)CCN1 (centres undefined)
Second: O=C(NCc1ccncc1)C1CN(c2nc3ccccc3s2)CCN1 (centres undefined)
The INHIBITION of the first is higher: 65.6% for the first, 30.4% for the second.

First: Nc1nccc(N2CCNC(C(=O)NCc3ccccn3)C2)n1 (centres undefined)
Second: O=C(NCc1ccccn1)C1CN(c2nc3ccccc3s2)CCN1 (centres undefined)
The INHIBITION of the first is lower: 52.6% for the first, 58.2% for the second.

Going from O=C(NCc1cccnc1)C1CN(c2cnc3ccccc3n2)CCN1 (centres undefined) to O=C(NCc1ccccn1)[C@H]1COC[C@H]2CN(c3ncccn3)C[C@H]21, the INHIBITION rises from 37.8% to 41%.

For O=C(NC1CCCC1)O[C@H]1COCCN(c2nc3ccccc3s2)C1, the INHIBITION was 85.1%.
